According to PubChem BioAssay (NCI):
This is part of a sample that, as a whole, favours compounds with a hit. Of some 83,000 tested, about 20% had one in any assay.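 For each line, cells grew in 96-well plates with the test compound present at a single concentration for 48 hours.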 Values without a mark were called inactive. Active and inactive are the calls of the source. The calls were made as follows: active = growth percent below 10; inactive = the rest.

system: MDA-MB-468 breast; assay: NCI-60 one-dose screen, 48 h (100 = growth as untreated, 0 = no growth, -100 = all killed); conditions: 10 µM unless noted

**Q.** Which growth does the source give for `Cc1ccccc1NC(=O)c1sc2nc(C)c(C(C)O)cc2c1N` (stereo not drawn) here?
**A.** 39.5%

**Q.** With `Nc1nc(Nc2ccccc2)c(C=Nc2ccccc2)c(=O)[nH]1` as the molecule, how does the growth read?
**A.** 99.6%

**Q.** With `CC1(C)NC(=S)NC1=O` as the molecule, how does the growth read?
**A.** 109%

**Q.** For `COc1ccc(C(c2cc(OC)c(OC)c(OC)c2)N2CCN(c3ccccc3)CC2)cc1` (stereo not drawn), which growth is on record?
**A.** 77.2%

**Q.** How did the growth turn out when `CC(C)(C)CC(C)(C)c1ccc(OCCSC(=N)N)cc1` was run?
**A.** -23.9% (active)

**Q.** Which growth does the source give for `CCCCNC1=C(OCC)C(=O)c2ccccc2C1=O` here?
**A.** 56.3%

**Q.** Which growth does the source give for `CCn1cc(C(=O)O)c(=O)c2cc(F)c(N3CCN(S(=O)(=O)c4ccc(Cl)cc4Cl)CC3)cc21` here?
**A.** -1.55% (active)

**Q.** For `C=C1/C(=C\C=C2/CCC[C@]3(C)[C@@H]([C@H](C)CCCC(C)(C)O)CC[C@@H]23)C[C@@H](OC(=O)CBr)C[C@@H]1O`, which growth is on record?
**A.** 72.8%

**Q.** Which growth does the source give for `O=C(O)c1ccc(-c2nn(-c3ccc(C(=O)O)cc3)cc2/C=N/Nc2c(F)c(F)cc(F)c2F)cc1` here?
**A.** 117%

**Q.** Which growth does the source give for `Cn1cc(C2=C(c3cccc4ccccc34)C(=O)NC2=O)c2cc(Br)ccc21` here?
**A.** 87.2%

**Q.** For `COc1ccc(/C=C\c2cc(OC)c(OC)c(OC)c2)cc1OC(=O)c1cccc(Cn2cc(CCOC(=O)c3cccc(Cn4nnc5c4C(=O)c4ccccc4C5=O)c3)nn2)c1`, which growth is on record?
**A.** 5.62% (active)

**Q.** How did the growth turn out when `Nc1c(C(=O)Nc2ccc(C(F)(F)F)cc2)sc2nc(-c3cnccn3)cc(-c3cccs3)c12` was run?
**A.** 69.9%

**Q.** How did the growth turn out when `Cc1ccc2[nH]c(=O)c3c(c2c1)OC(N)=C(C#N)C31C(=O)c2cccc3cccc1c23` (stereo not drawn) was run?
**A.** 95.1%
